In PubChem BioAssay AID1697 (The Scripps Research Institute Molecular Screening Center, 2009):
The list shows a part of the results. Calls of active or inactive are those of the source.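 Rule for the calls: active = percent activation above the mean of DMSO-only control wells plus 3 SD of those wells (cut at about 18% in these data); inactive = the rest.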

Biological target: Neuropeptide Y receptor type 1 (Homo sapiens) (UniProt P25929)
Test: human Y1 receptor agonism – cell-based, fluorescence, counter-screen for NPY-Y1 potentiator project, confirmation (AID 1697);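 note: cells challenged with isoproterenol plus Ro 20-1724 with no NPY in test wells; Y1 agonism lowers isoproterenol-driven cAMP and reduces probe fluorescence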
Conditions: HEK293 Y1-CNGC, membrane potential fluorescence, agonist mode; at 3.6 µM; hits give high values

Chain of Neuropeptide Y receptor type 1 (Homo sapiens) (P25929 whole entry, looked up): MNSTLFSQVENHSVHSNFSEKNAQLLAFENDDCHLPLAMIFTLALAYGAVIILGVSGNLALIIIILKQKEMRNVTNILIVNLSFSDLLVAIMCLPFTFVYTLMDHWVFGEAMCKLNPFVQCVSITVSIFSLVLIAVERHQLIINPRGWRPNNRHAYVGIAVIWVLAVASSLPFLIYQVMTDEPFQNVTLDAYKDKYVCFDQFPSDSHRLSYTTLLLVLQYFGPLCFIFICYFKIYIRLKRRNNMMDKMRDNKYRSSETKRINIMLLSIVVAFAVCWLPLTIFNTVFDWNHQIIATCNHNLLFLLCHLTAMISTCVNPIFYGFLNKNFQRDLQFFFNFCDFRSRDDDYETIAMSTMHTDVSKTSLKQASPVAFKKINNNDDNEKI

Row | SMILES | activation
1 | O=C1/C(=C/c2coc3ccc(O)cc3c2=O)SC(=S)N1c1ccccc1 | 16.8% (inactive)
2 | CSc1nc(-c2ccco2)nn1C(=O)c1ccccc1Cl | 28.5% (active)
3 | O=C(Nc1ccc2c(c1)CCC2)c1cccc(S(=O)(=O)Nc2ccccc2Cl)c1 | 3.19% (inactive)
4 | O=[N+]([O-])c1cc(Cl)cc(/C=N/NC(=S)Nc2cc(S(=O)(=O)N3CCOCC3)ccc2Cl)c1O | 77% (active)
5 | O=C(c1cccs1)N1CCN(C(=O)N2CCOCC2)CC1 | -8.38% (inactive)
6 | Cc1ccccc1NCC(=O)N/N=C\c1ccc([N+](=O)[O-])s1 | 40% (active)
7 | CN1C(=O)c2ccccc2C(C(=O)NCCCN2CCCC2)C1c1c[nH]c2ccccc12 (stereo unspecified) | -3% (inactive)
8 | COC(=O)c1sc(-c2ccc(C(C)(C)C)cc2)cc1NC(=O)/C=C/C(=O)O | 26.9% (active)
9 | O=C(Nc1ccccc1C(F)(F)F)c1cc(-c2ccc(O)cc2)on1 | 9.5% (inactive)
10 | COC(=O)c1ccc(NC(=O)CN(c2ccc(C)cc2)S(=O)(=O)c2c(C)n[nH]c2C)cc1 | 45.3% (active)
11 | Cc1cccc(OCC(O)CN2CCN(CCN3C(=O)c4cccc5cccc(c45)C3=O)CC2)c1C (stereo unspecified) | 45.1% (active)
12 | CCn1c2ccccc2c2cc(NC(=O)Nc3ccc([N+](=O)[O-])cc3C)ccc21 | 11.8% (inactive)
13 | COCCn1nnnc1C(c1ccccc1Cl)N1CCN(c2ccccc2OC)CC1 (stereo unspecified) | -0.37% (inactive)
14 | CC1=C/C(=N\OS(=O)(=O)c2ccccc2)C=CC1=O | 14.2% (inactive)
15 | CC(=O)c1ccc(NC(=O)C2CC(=O)Nc3nc4ccccc4n32)cc1 (stereo unspecified) | 38% (active)
16 | N#Cc1ccc(C(=O)Nc2nc(-c3cccs3)c(C(=O)C(F)(F)F)s2)cc1 | -33.9% (inactive)
